Measurements: PubChem BioAssay AID686978 (National Center for Advancing Translational Sciences (NCATS), 2013)
Among all 420,000 compounds or so, about 64,000 (15%) were called active. Roughly 27% stayed inconclusive and do not appear here. Calls come from the whole dose curve; as a rule, active = well fitted inhibition curve with a large enough effect; inconclusive = small, poorly fitted or top-dose-only effect; inactive = flat fitted curve, though single readings scatter. Not all results are given here. Entries that show only a call come without a potency.

test: qHTS for Inhibitors of human tyrosyl-DNA phosphodiesterase 1 (TDP1): qHTS in cells in absence of CPT; settings: DT40 Tdp1-/- hTDP1 cells, no CPT, ATP luminescence, 48 h; activity change, negative = growth inhibition: at 46.2 µM (top of the series); note: nearly all actives have a fitted effect of over 55% in size
Procedure, shortened: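 Readout: luminescence from CellTiter-Glo after 30 min in the dark at RT. Cells: DT40 Tdp1-/- with stable hTDP1, 400/well. Exposure: compounds alone, ≥48 hr, 37 °C.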
Potency is the fitted concentration of half-maximal effect.

SMILES | Potency
OCCNc1ncnc2oc(-c3ccco3)c(-c3ccco3)c12 | 20 µM (active)
O=C(COc1ccccc1F)NC1CC1 | inactive
O=[n+]1c2c(n([O-])c3cc(Br)ccc31)CCC2 | inactive
CN(C)CC(C)(C)CNC(=O)c1cc(Br)cc(Br)c1O | inactive
CCCCCCCCc1c(O)nc(-n2[nH]c(C)c(CCO)c2=O)[nH]c1=O | inactive
CC1CCN(CCCNC(=O)CN2C(=O)CSc3ccc(S(=O)(=O)N4CCCCC4)cc32)CC1 | inactive
Cc1occc(=O)c1OCc1ccc(F)cc1 | inactive
CCc1cccc(NC(=S)N(CCN(C)C)C2CCN(C(C)C)CC2)c1 | inactive
CCc1cccc(C)c1NS(=O)(=O)c1cc(Br)cnc1N | 18.4 µM (active)
O=C(C1CC(=O)N(C2CCCCC2)C1)N1CCN(c2ccccc2)CC1 (stereo not drawn) | inactive
N#CCC(=O)N/N=C/c1cn(Cc2ccc3ccccc3c2)c2ccccc12 | 14.6 µM (active)
O=C(CCSCCc1ccccn1)Nc1nccs1 | inactive
CN1c2ccc(C=O)c3c(C=O)ccc(c23)N(C)C1(C)C | 7.31 µM (active)
Cc1cccc(C(=O)Nc2ccc(S(=O)(=O)N3CCCCC3c3cccnc3)cc2)c1 (stereo not drawn) | 18.4 µM (active)
C=CCN1CC(C)/C(=N\O)CC1C (stereo not drawn) | inactive
Nc1nnc(SCC(=O)NCC(=O)Nc2ccc(F)c(F)c2F)s1 | inactive
CC(=O)Nc1ccc(Nc2c3ccccc3nc3ccccc23)cc1 | 0.0082 µM (active)
C=CCNC(=O)c1cc(-c2ccccc2O)on1 | inactive
COc1cccc(Nc2ncc3ncc(=O)n(C4CC4)c3n2)c1 | 11.6 µM (active)
O=C(NC(=S)Nc1ccc(NC(=O)c2cccs2)cc1)c1ccc([N+](=O)[O-])cc1 | inactive
COc1cc(C(=O)N/C(=C\c2cn(C)c3ccccc23)C(=O)N2CCOCC2)cc(OC)c1OC | inactive
CCOC(=O)c1cccc(NC(=O)c2cc(CN3CCCC3)on2)c1 | inactive
Cc1ccc(C(=O)N/C(=C\c2ccco2)C(=O)N2CCSCC2)cc1C | inactive
COCCn1c(SCc2nc3cc(OC)c(OC)cc3c(=O)[nH]2)nnc1-c1ccncc1 | inactive
Cn1c(SCC(=O)Nc2ccc(Br)cc2F)nnc1-c1ccco1 | inactive
CCCCOCCCNC(=O)C[C@@H]1C[C@@]2(C(=O)OC)CCCCC=C2N(CCC2=CCCCC2)C1=O | 23.1 µM (active)

SMILES | Potency
Nc1ccn(C2CC(O)C(CO)O2)c(=O)n1 (stereo not drawn) | inactive
COC(=O)[C@H]1Cc2cnoc2C[C@]1(C)C(=O)O | inactive
O=C1Cc2cc(S(=O)(=O)Nc3cccc(F)c3)ccc2N1 | inactive
COc1ccc(C2CC(c3cccc(OC)c3)=NN2c2ccc(S(N)(=O)=O)cc2)cc1 (stereo not drawn) | inactive
CC1(C(=O)NCc2ccccc2)CSCC(=O)N1CCCn1ccnc1 (stereo not drawn) | inactive
CN(c1ccccc1)S(=O)(=O)c1ccc(Cl)c(C(=O)OCC(N)=O)c1 | inactive
C=C(C)CSc1nnc(-c2ccc(C)cc2)n1N | inactive
CSc1nc2nc3c(c(=O)n2[nH]1)CCC3 | inactive
Cc1cccc(COc2ccccc2/C=N/Nc2ccc([N+](=O)[O-])cc2)c1 | 20.6 µM (active)
Cc1c(Cl)c([N+](=O)[O-])nn1CC(=O)NCC1CCCO1 (stereo not drawn) | inactive
Cc1ccccc1OCCC(=O)OCC(=O)NCCc1ccc(S(N)(=O)=O)cc1 | inactive
CCO/N=C(/C)c1c(O)cc(-c2ccccc2)n(-c2ccccc2)c1=O | inactive
O=C(c1ccco1)N1CCN(CC(=O)N(C2CCCCC2)C2CCS(=O)(=O)C2)CC1 (stereo not drawn) | inactive
Cc1cc(N2CCN(C)CC2)nc2ccc(NC(=S)N3CCOCC3)cc12 | inactive
O=C(c1ccco1)N1CCC[C@@]2(CCN(Cc3nccs3)C2)C1 | inactive
CN(CC(=O)NC(=O)Nc1ccccc1F)Cc1ccccc1 | inactive
COc1ccc(-n2nc(C(=O)NCC(=O)N3CCCCCC3)c3ccccc3c2=O)cc1Cl | 23.1 µM (active)
COc1ccc2c(CC(=O)N3CCc4cc(OC)c(OC)cc4C3)coc2c1 | inactive
O=C(c1ccc(Cn2cc([N+](=O)[O-])cn2)o1)N1CCCC1 | inactive
COc1cc(C(=O)NCc2ccncc2)cc(Br)c1OCc1ccccc1 | 23.1 µM (active)
Cc1cc(Nc2ccc(C(=O)N3CCCCC3)cc2)c2cccc(C)c2n1 | inactive
CC1Cn2c(nnc2-c2cccs2)S1 (stereo not drawn) | inactive
O=C(NCCc1ccccc1)C(=O)NCC1OCCN1S(=O)(=O)c1cccs1 (stereo not drawn) | inactive
Oc1ccc(Cl)c2c1CCC2 | inactive
Cc1ccc(S(=O)(=O)N(Cc2cccc([N+](=O)[O-])c2)C(=O)N2CCN(C)CC2)cc1 | inactive
O=[N+]([O-])c1c(NCCO)cc(Sc2nc3ccccc3s2)c2nonc12 | 1.03 µM (active)

SMILES | Potency
COC(=O)c1sc(C(F)(F)F)c(-c2ccccc2)c1S(=O)(=O)N(C)C | inactive
Cc1cnc(NC(=O)CSc2c(Cl)cccc2Cl)s1 | 13 µM (active)
COc1ccc(CC(N)C(=O)NC2C(O)[C@H](n3cnc4c(N(C)C)ncnc43)O[C@@H]2CO)cc1 (stereo partly drawn) | 22.1 µM (active)
CC(OC(=O)c1cccc(S(=O)(=O)N2CCOCC2)c1)C(=O)NCC1CCCCC1 (stereo not drawn) | inactive
CCC1(C)CC(=O)NC1=O (stereo not drawn) | inactive
COc1ccc(NC(=O)c2sc3nc(-c4cc5cccc(OC)c5oc4=O)[nH]c(=O)c3c2C)cc1 | inactive
O=C(CN1CCN(S(=O)(=O)/C=C/c2ccccc2)CC1)Nc1ccc(N2CCOCC2)cc1 | inactive
Cc1ccc(NC(=S)NC(=O)/C=C/c2ccc(Cl)cc2)cc1 | inactive
CCC(C)(C)NC(=O)C1c2ccccc2Oc2ccccc21 | inactive
CCNC(=O)CC1C(=O)N(c2ccc(F)cc2)C(=O)N1Cc1cccs1 (stereo not drawn) | inactive
Oc1ccccc1-c1nc(/C=C/c2ccc(F)cc2)no1 | inactive
CC1CCN(C(=O)Cn2c(=O)n(-c3ccc(Cl)cc3)c(=O)c3c4c(sc32)CCC4)CC1 | inactive
Cc1cc(C(=O)NNC(=O)CCC2CCCCC2)c(C)o1 | inactive
Clc1ccc(C[n+]2cc(-c3ccccc3)n3c2CCC3)cc1 | 5.17 µM (active)
COc1ccc(Nc2cc(Cl)ccc2C(=O)O)cn1 | inactive
O=C(NC1CCCCC1)C1CCC(CNS(=O)(=O)c2ccccc2)CC1 (stereo not drawn) | inactive
CCOc1ccccc1NC(=O)CSc1ncc(S(=O)(=O)c2ccc(C(C)(C)C)cc2)c(=O)[nH]1 | inactive
CC(=O)Oc1ccc(C(=O)Nc2nccs2)cc1 | inactive
CC(=O)NCCc1ccc(S(=O)(=O)Nc2ccc(C)c(S(=O)(=O)N3CCOCC3)c2)cc1 | inactive
C=CCCN(Cc1ccccc1)S(=O)(=O)c1ccccc1Br | inactive
Cc1nnc(SCC(=O)NCCOc2ccc(Cl)cc2)n1-c1ccccc1 | inactive
CCC(C)NC(=O)c1cc(Cl)ccc1OC (stereo not drawn) | inactive
COc1ccc(S(=O)(=O)N2CCCC(C(=O)NCCCn3ccnc3)C2)cc1OC (stereo not drawn) | inactive
CC1=C(c2ccc(F)cc2)S(=O)(=O)N=C1N1CCC(C(=O)NCCc2ccccc2C)CC1 | inactive
CCOc1ccc2[nH]c(C(=O)N/N=C/c3cccc(OC)c3OC)cc2c1 | 16.4 µM (active)
Cc1ccccc1OCC(=O)Nc1c(C(=O)Nc2ccccc2F)oc2ccccc12 | inactive

SMILES | Potency
CCCC(C)C(=O)OCC(=O)Nc1c(Br)cc(C)cc1Br (stereo not drawn) | inactive
CN(C)CCCNC(=S)NCc1ccc(Cl)cc1 | inactive
COc1ccc(NC(=O)CCCN2C(=O)C(c3ccccc3)Oc3cccnc32)cc1 (stereo not drawn) | inactive
Cc1c(C#N)c2ncn(CC#N)c(=O)c2n1-c1ccccc1 | inactive
CCOc1ccc(C2=CC(c3ccccc3)n3ncnc3N2)cc1 (stereo not drawn) | inactive
NNc1cccc(C=Cc2ccccc2)cc1=O | 1.64 µM (active)
C=C1c2cccc(OC)c2O[C@H](C(=O)OCC)[C@@H]1CCCCCC | inactive
COc1cccc(OCC(O)CN2CCN(CCO)CC2)c1 (stereo not drawn) | inactive
C=CCn1c(SCC(=O)Nc2ccc(NC(C)=O)cc2)nc2sc(C)c(C)c2c1=O | inactive
COC(=O)c1ccc(OCC(O)CN(CCO)CC(O)Cn2ccc3ccccc32)cc1 (stereo not drawn) | inactive
O=C(c1ccc(Cl)cc1)N1N=C(c2ccccn2)CC1(O)C(F)(F)F (stereo not drawn) | 14.6 µM (active)
O=C(NCCCN1CCOCC1)c1ccc(N2CCCC2)c([N+](=O)[O-])c1 | inactive
CN(C(=O)COC(=O)Cc1ccccc1[N+](=O)[O-])C1CCS(=O)(=O)C1 (stereo not drawn) | inactive
COc1ccc(C(=O)CN(C(=O)c2ccc(Cl)cc2)N2C(=O)c3ccccc3C2=O)cc1 | inactive
O=C1NC[C@@H](Cc2ccc(O)cc2)N(CCc2cccc(F)c2)C1=O | inactive
OC(CNCC1CCCO1)Cn1c2ccc(Br)cc2c2cc(Br)ccc21 (stereo not drawn) | 18.4 µM (active)
NCCCNCCCCN(CCCN)/[N+]([O-])=N/O | 13.3 µM (active)
CNc1nc2c(C)cccn2c(=O)c1C=Nc1ccc(OC)cc1 | inactive
Cc1ccc(C)c(NC(=O)C2Cc3ccccc3CN2C(=O)OCc2ccccc2)c1 (stereo not drawn) | 20.6 µM (active)
O=C1CCCC2=C1C(c1cccs1)CC(=O)N2c1ccc(F)cc1 (stereo not drawn) | inactive
CCc1nnc(NS(=O)(=O)c2ccc(NC(=S)NC(=O)c3cccs3)cc2)s1 | inactive
O=C(Nc1cccnc1Cl)c1cc(-c2cccc(Cl)c2)on1 | inactive
C=CCn1c(N)cc(=O)nc1SCC(=O)Nc1cccc2ccccc12 | inactive
CC1CC(=O)N(CC(=O)Nc2cccc(Cl)c2)c2ccccc2S1(=O)=O (stereo not drawn) | inactive
Cc1nc(N2CCOCC2)c2c(C(=O)NCc3cccc(Cl)c3)c(C)oc2n1 | inactive
